A short description of test [1]: polyglutamine-triggered caspase-3 activation inhibitors, cell-based (AID 1583). Particulars: polyglutamine-induced caspase-3 activation, cell assay; stronger effect = higher value;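 tested at 10 µM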.
The nature of test [2]: suppressors of polyQ aggregation in yeast, 75Q-TubU reporter (AID 1593). Conditions: Yeast 75Q polyglutamine aggregation reporter.
Test [3] in a line: rescue of polyQ-huntingtin neuronal dysfunction in worms, whole organism, C. elegans mechanosensory neurons, N-terminal huntingtin (AID 1599). Conditions: touch response, stronger effect = higher value.
Test [4] in a line: inhibitors of mitochondrial cytochrome c release, biochemical, purified mitochondria (AID 1603).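 Note: mouse liver mitochondria challenged with calcium chloride; signal normalized to the plate average as 100%.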 Conditions: stronger effect = lower value.
A short description of test [5]: inhibitors of polyQ protein aggregation (AID 1604). Conditions: polyglutamine-induced protein aggregation inhibition assay; stronger effect = higher value; tested at 2.5 µM.
Test [6] is described as follows: enhancers of glutamate uptake in motor neurons, MN-1 cell line (AID 1612).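 Note: tested at 1 µM final; 0% = mean of DMSO vehicle wells on each plate; positive means more glutamate uptake than control and negative means less.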 Conditions: MN-1 motor neuron cells, stronger effect = higher value.
A short description of test [7]: reducers of polyQ inclusions in PC12 cells, cell-based, NGF-treated PC12, GFPQ80 (AID 1614).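 Note: lower means fewer inclusions and 0 means no inclusions at all.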 Conditions: PC12 NGF-treated GFP-polyQ80 inclusion reduction.
Test [8] in a line: suppressors of polyglutamine aggregation in yeast, 75Q-TubH (AID 1616). Conditions: S. cerevisiae 75Q-TubH polyglutamine aggregation suppression; stronger effect = higher value.
Test [9] is described as follows: liver-stage malaria parasite growth inhibition, primary screen, cell-based, HepG2, luciferase luminescence, HepG2 viability (AID 624349).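 Note: 100% = mean of DMSO negative control wells on the same plate.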 Particulars: P. berghei liver stage in HepG2, luciferase luminescence, concentration not given here; parasite load remaining: stronger effect = lower value; viability: measured here: HepG2 viability without parasites.
A short description of test [10]: differential killing of epithelial or mesenchymal cells, primary screen, imaging, PC-3E GFP, TEM4-18 mCherry, co-culture (AID 1345086;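 active = compounds killing one labelled cell type while sparing the other, by normalised counts and ratio limits, not self-fluorescent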;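 for all read-outs here: cells exposed to compound for 72 h before imaging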;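 for red/green cell ratio (normalised): normalised mesenchymal count divided by normalised epithelial count so high means epithelial killing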). Particulars: imaging cell counts, at 1 µM; for red/green cell ratio (normalised): actives lie on both sides, counts scaled to control wells, 1 = unselective.
Test [11] in a line: sensitizers of A549 cells to miR-34 induction, primary screen, imaging, A549 dox-inducible miR-34, nuclei and caspase counts (AID 1347080;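 active = compounds whose cell count with miR-34 switched on is under 0.7 times the count with it off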). Conditions: A549 miR-34 inducible, Hoechst nuclei count, 48 h.
The mark [12] stands for this setting: measured here: epithelial PC-3E GFP cell survival.
Setting [13] is: measured here: mesenchymal TEM4-18 mCherry cell survival.
Setting [14] is: stronger effect = lower value, cell number ratio, induced over uninduced.
Setting [15] is: measured here: relative caspase fold change +Dox/-Dox.
[16] abbreviates: measured here: total cells with miR-34 induction, stronger effect = lower value.
[17] abbreviates: measured here: total cells without miR-34 induction.

Each structure is given as a SMILES string. Several values for one entry are separate records, joined by “and”; a condition that tells them apart may be missing. Equal entries are not always repeated. For some of these results: Results with a measured potency or affinity are listed apart. Activity calls are given as the source filed them. Cut-off read from the data, not from the text of the source, unless noted: active = parasite load remaining mostly below about 12% (no sharp cut-off); inactive = mostly above about 10%.

Consider `CC(=O)OCC(=O)[C@@]1(O)[C@H](OC(C)=O)CC2C3CCC4=CC(=O)C=C[C@]4(C)[C@@]3(F)[C@@H](O)C[C@@]21C` (stereo not given in full), for which, in test [1], the inhibition is -24%. In addition, the score in test [2] was determined as 1.15. In addition, the rescue above control in test [3] turned out to be 19.5. Also, the cytochrome c release ratio in test [4] was found to be 1.31. The same molecule registered an inhibition of aggregation in [5] of 89.7%. Besides, the glutamate uptake change in test [6] is 9.09%. The same molecule yielded an inclusion score in [7] of 2.5. Moreover, in test [8], the aggregation suppression score is 0.805. For the same molecule, in [9], the parasite load remaining is 160% (inactive) and 64.8% (inactive). For the same molecule, in [9], the viability was 67.1% and 85.5%. The red/green cell ratio (normalised) in test [10] is 1.19 (inactive). Besides, the normalised cell number was 0.98 in test [10] (setting [12]) and 1.17 in test [10] (setting [13]). The fold change was 0.86 (inactive) in test [11] (setting [14]) and 3.23 in test [11] (setting [15]). Also, the values for the cell count in [11] (setting [16]) and in test [11] (setting [17]) were 7630 and 8870, respectively.
With `CN1C2CC(OC(=O)[C@H](CO)c3ccccc3)C[C@H]1[C@H]1OC21` (stereo not given in full), the inhibition in test [1] amounted to 15.1%. This molecule also came in with a score in test [2] of 1.26. This molecule came in with a rescue above control in [3] of 6.9. In [4], the cytochrome c release ratio came out at 1.03. The molecule further gave an inhibition of aggregation in test [5] of 58.7%. In test [6], the glutamate uptake change came to 1.71%. Further, in test [7], the inclusion score stood at 2. The same molecule had an aggregation suppression score in test [8] of 1.18. For the same molecule, the parasite load remaining in [9] was 98.3% (inactive) and 40.5% (inactive). Moreover, the viability in [9] is 76.7% and 88.6%. In test [10], the red/green cell ratio (normalised) was 0.76 (inactive). Besides, the figures for the normalised cell number in [10] (setting [12]) and in [10] (setting [13]) were 1.11 and 0.84, respectively. The figures for the fold change in test [11] (setting [14]) and in test [11] (setting [15]) were 0.977 (inactive) and 3.37, respectively. Besides, the cell count in test [11] (setting [16]) was determined as 11400; in test [11] (setting [17]) it was 11600.
As to `COC(=O)C1[C@H]2C[C@H]3c4[nH]c5ccccc5c4CCN3C[C@@H]2CC[C@@H]1O` (stereo not given in full), the inhibition in [1] was -35.1%. Also, the score in test [2] was 1.22. Further, the rescue above control in test [3] is 15.8. Besides, in [4], the cytochrome c release ratio was 0.69. The molecule further had an inhibition of aggregation in [5] of 9.99%. Besides, the glutamate uptake change in [6] was -7.18%. For the same molecule, the inclusion score in test [7] turned out to be 2. The molecule further gave an aggregation suppression score in [8] of 1.41. In test [9], the parasite load remaining is 81.2% (inactive) and 40.6% (inactive). Further, the viability in test [9] is 73.2% and 95.3%. Further, the red/green cell ratio (normalised) in test [10] is 1.01 (inactive). Further, the normalised cell number is 1.03 in test [10] (setting [12]) and 1.04 in test [10] (setting [13]). The fold change in [11] (setting [14]) is 0.924 (inactive); in test [11] (setting [15]), 3.3. Also, the cell count was 12100 in [11] (setting [16]) and 13100 in test [11] (setting [17]).
For `C=C[C@@]1(C)CC(=O)[C@@]2(O)[C@](C)(O1)[C@@H](OC(C)=O)[C@@H](O)C1C(C)(C)CC[C@H](O)[C@@]12C` (stereo not given in full), the inhibition in [1] was 4.06%. In test [2], this molecule gave a score of 1.39. Moreover, the rescue above control in test [3] came to 0.33. Further, the cytochrome c release ratio in test [4] came to 0.91. This molecule displayed an inhibition of aggregation in [5] of 15.4%. In test [6], the glutamate uptake change came to 15.8%. In test [7], this molecule came in with an inclusion score of 1. In addition, the aggregation suppression score in test [8] came to 1.2. Besides, the parasite load remaining in test [9] was 150% (inactive) and 45.5% (inactive). Further, the viability in test [9] was 93.3% and 96.7%. In addition, the red/green cell ratio (normalised) in test [10] is 1 (inactive). Also, the results for the normalised cell number in [10] (setting [12]) and in test [10] (setting [13]) were 1.25 and 1.26, respectively. For the same molecule, the figures for the fold change in [11] (setting [14]) and in [11] (setting [15]) were 0.888 (inactive) and 3.59, respectively. For the same molecule, the cell count is 11900 in test [11] (setting [16]) and 13400 in [11] (setting [17]).
`NCC[C@@H](O)C(=O)N[C@@H]1C[C@H](N)[C@@H](O[C@H]2O[C@H](CN)[C@@H](O)[C@H](O)[C@H]2O)[C@H](O)[C@H]1O[C@H]1O[C@H](CO)[C@@H](O)[C@H](N)C1O` (stereo not given in full): the inhibition in test [1] was -41.9%. In [2], this molecule yielded a score of 1.11. The molecule further registered a rescue above control in test [3] of -4.05. For the same molecule, in [4], the cytochrome c release ratio was 0.95. In addition, the inhibition of aggregation in [5] turned out to be 36.6%. In addition, the glutamate uptake change in test [6] is 9.38%. Also, the inclusion score in test [7] was 2. In test [8], this molecule yielded an aggregation suppression score of 1.24. In addition, the parasite load remaining in [9] is 115% (inactive) and 70.5% (inactive). Further, in test [9], the viability is 74.2% and 95.8%. Besides, the red/green cell ratio (normalised) in test [10] is 1 (inactive). For the same molecule, the normalised cell number in test [10] (setting [12]) and in test [10] (setting [13]) was 1.2 in each case. The fold change in [11] (setting [14]) was 0.885 (inactive); in [11] (setting [15]), 0.583. For the same molecule, the cell count in test [11] (setting [16]) stood at 10600; in test [11] (setting [17]), 11900.

In general, inhibition refers to the drop in the measured response relative to a control, in per cent. As a reminder, the viability is a read-out of living cells in per cent, often relative to untreated cells.
